This note sets out measurements from the supplement of paper PMC11417369.

Over roughly 25,000 sequences, “ln(normalized median fluorescence intensity)” has its median near 9.7; the highest 2% begin near 11. For the sample, the highest values were picked, then their nearest neighbours and some sequences at random.

This assay relates to PfAP2-HC AP2 domain (GST-tagged). The experiment in a line: gcPBM binding intensity (ln(normalized median fluorescence intensity)); higher = stronger DNA binding. The method in brief:
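Binding intensity values are the highest Masliner-normalised natural-log median intensity among replicate spots of either probe orientation. The binding step lasted 1 h in 1× PBS with 1% milk, 0.2 mg/ml BSA, 0.5% salmon testes DNA and 0.03% Triton X-100, using GST-tagged P. falciparum DNA-binding domains expressed in E. coli on an Agilent 4 × 180k array of primer-extended double-stranded 36-bp intergenic genomic probes plus negative controls. Alexa488 anti-GST antibody and a 488 nm scan detected bound protein.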
“CAAAAAAAATAAAACACACACACAAAAAAATAAAAA [CACACA_site466]”: the “gcPBM binding intensity (ln)” value worked out at 10.7.

Regarding “GACAATAAAAAGAAAAGTACATATATAAATTAACCA [XGTACX_site7858]”, the “gcPBM binding intensity (ln)” value was found to be 9.65.

Consider “TATTTTTTGAAAAGTTCACACATCCAACTCGAGTTG [CACACA_site4412]”, for which the “gcPBM binding intensity (ln)” value came to 9.62.

As for “AGATACAAGCACTATAGTACACATACTAAAAATATA [XGTACX_site5849]”, the “gcPBM binding intensity (ln)” value is 9.73.

As for “TGTGCCCAAAATTATGCACACACCTAAAATTAATTT [CACACA_site2914]”, the “gcPBM binding intensity (ln)” value worked out at 9.85.

Regarding “TTCTAATATATGCATACACACAAATGTGAATATACA [CACACA_site2142]”, the “gcPBM binding intensity (ln)” value is 9.83.

For “CAACATTCGTATATCACACATTTGCATGTTGTCAAT [CACACA_site4470]”, the “gcPBM binding intensity (ln)” value amounted to 9.78.

“CACAGACACGGACACACACACACACCCAGACACATA [CACACA_site4357]”: the “gcPBM binding intensity (ln)” value was determined as 11.6.

With “TAAGAAATAAATAGTACACACATAGACACAGACACA [CACACA_site4934]”, the “gcPBM binding intensity (ln)” value is 10.6.

Turning to “TACACGCATGGACACACACACACACCCATATATATA [CACACA_site4522]”, the “gcPBM binding intensity (ln)” value turned out to be 11.

“ATAAAACAAAAATATAAACACACATACATTGGTTTT [CACACA_site8809]”: the “gcPBM binding intensity (ln)” value was 10.1.

With “ACCATATAAATAAACACACACACACCCATATATATA [CACACA_site2321]”, the “gcPBM binding intensity (ln)” value was determined as 10.6.

“TTTTATAAATATTATACATGCATAATGATAAAAAAA [TGCATGCA_site927]”: the “gcPBM binding intensity (ln)” value came out at 9.55.

For “TATATGTTATATTTAACACACATATAAGGTACATAT [CACACA_site612]”, the “gcPBM binding intensity (ln)” value was found to be 9.83.

As for “CATATATAAAAAAACACACACATATTTATATTTATA [CACACA_site6682]”, the “gcPBM binding intensity (ln)” value worked out at 10.3.

For “ATATATAATATTTATTGTACTATTTTATTTTTATAA [XGTACX_site705]”, the “gcPBM binding intensity (ln)” value was 9.62.

Consider “TCATTTCACGGACACACACACACAATATATTTCCTT [CACACA_site6023]”, for which the “gcPBM binding intensity (ln)” value came to 10.9.

On to “AATACACGCAGACACACACACACACGCACATATATA [CACACA_site6447]”, for which the “gcPBM binding intensity (ln)” value turned out to be 10.8.

For the sequence “TATATATAGAAACACACACACACACCCAAGCGTAGC [CACACA_site63]”, the “gcPBM binding intensity (ln)” value was determined as 10.6.

Take “CATATACATACACATACACACATACACCCATACACA [CACACA_site8514]”: the “gcPBM binding intensity (ln)” value was found to be 10.2.

For “ACTCATAAAAATAGATGTACTTTAATAATTTGATTT [XGTACX_site8763]”, the “gcPBM binding intensity (ln)” value stood at 9.48.

With “AAAAAAAAAAAAAAAACACACATAAAAATATAATAA [CACACA_site3855]”, the “gcPBM binding intensity (ln)” value came to 9.9.

Consider “TATCCATATTTGTTCACACACACACCCATTTATATA [CACACA_site3571]”, for which the “gcPBM binding intensity (ln)” value is 11.

Turning to “AAAAAACAAAAACACACACACACATATATATATATA [CACACA_site3654]”, the “gcPBM binding intensity (ln)” value is 10.9.

“TATAAATACAGATACACACACACACCGATATATATA [CACACA_site5271]”: the “gcPBM binding intensity (ln)” value worked out at 10.4.

For “AAGGTAAACGGACACACACACATACAAAAAAAAAAA [CACACA_site5961]”, the “gcPBM binding intensity (ln)” value stood at 11.3.

Take “AACAAAATAAGACACACACACAAATGTACCTATATA [CACACA_site7189]”: the “gcPBM binding intensity (ln)” value came out at 10.4.

Turning to “AAATATGTCAAATATACACACATAATAAATATAATA [CACACA_site2310]”, the “gcPBM binding intensity (ln)” value turned out to be 9.99.

Turning to “TAAAATAAAACAAACACACACACACCCCCACAAAAA [CACACA_site3850]”, the “gcPBM binding intensity (ln)” value is 10.8.

For the sequence “AATGGAAAATTATTAACACACACATATAAATATATA [CACACA_site7899]”, the “gcPBM binding intensity (ln)” value came to 10.1.

Take “TTTTTTTGCATTTCATGTACATATATTGAGCTTAAA [XGTACX_site8485]”: the “gcPBM binding intensity (ln)” value stood at 9.6.

For the sequence “ATTACTAAAAAATATAAACACACATATATTTTACAT [CACACA_site8633]”, the “gcPBM binding intensity (ln)” value amounted to 9.88.

Consider “TATTAGATATAATATATACACACCAACGAACGAAGA [CACACA_site1134]”, for which the “gcPBM binding intensity (ln)” value stood at 10.1.

“CATATAAATAGACACACACACACATATAAATAAATA [CACACA_site7156]”: the “gcPBM binding intensity (ln)” value amounted to 11.1.

In the case of “TAATAAATAAATGACACACACACACGCAAAAAAAAA [CACACA_site7275]”, the “gcPBM binding intensity (ln)” value worked out at 10.6.

For the sequence “ATACATTCAATGAAATGTACGTTTATTTACAGAAGA [XGTACX_site2999]”, the “gcPBM binding intensity (ln)” value was 9.6.

“GTTACACCAACAAACACACACACACCCACCCACAAA [CACACA_site2427]”: the “gcPBM binding intensity (ln)” value came out at 10.6.

Take “ATTCATTCATATGTTACACACACACGCCCACATAAA [CACACA_site7513]”: the “gcPBM binding intensity (ln)” value was found to be 10.6.

With “TATATATATATATATTGTACTATATAGTATCTTTTT [XGTACX_site1646]”, the “gcPBM binding intensity (ln)” value amounted to 9.78.

In the case of “ACTTGACACGGACACACACACATATATAAAAAAAAA [CACACA_site4576]”, the “gcPBM binding intensity (ln)” value came out at 10.5.

On to “GCTTTTGTCATGTGCACACACGTATATATTATATAT [CACACA_site6146]”, for which the “gcPBM binding intensity (ln)” value is 10.9.

As for “ACATAAATTTAATACACACACAAAGAAAAAAAAAAA [CACACA_site4088]”, the “gcPBM binding intensity (ln)” value is 10.9.

In the case of “AAAAAAAAAAAACACACACACACACCCATACATACA [CACACA_site707]”, the “gcPBM binding intensity (ln)” value came out at 11.4.

As for “CAATATTTTCATAGATGTACTTTGGACTTATTATAT [XGTACX_site4849]”, the “gcPBM binding intensity (ln)” value came out at 9.6.
